The supplement of paper PMC3334620
Whole data set: some 33,000 sequences, median “E-score (-0.5 to 0.5)” near -0.0059, cut for the highest 2% near 0.26. This excerpt belongs to a sample that is enriched for the highest values.

Target: T1, Cin5 (UniProt P40917)
T1 sequence: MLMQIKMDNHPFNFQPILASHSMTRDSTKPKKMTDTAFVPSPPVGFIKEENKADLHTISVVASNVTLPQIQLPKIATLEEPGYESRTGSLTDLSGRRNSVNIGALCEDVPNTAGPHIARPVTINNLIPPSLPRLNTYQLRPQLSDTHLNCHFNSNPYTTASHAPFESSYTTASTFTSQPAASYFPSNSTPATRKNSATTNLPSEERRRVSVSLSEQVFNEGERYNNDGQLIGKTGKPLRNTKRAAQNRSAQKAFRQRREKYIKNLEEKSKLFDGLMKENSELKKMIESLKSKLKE
Experiment: PBM E-score (8-mer binding enrichment) (E-score (-0.5 to 0.5)); higher = stronger / more preferred TF binding
Details: protein concentration: 100 nM; construct: GST-full length
Outline: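 PURExpress in vitro transcription/translation supplied GST-tagged yeast transcription factors, either full-length or DNA-binding domain. Applied at about 100-200 nM to universal all-10-mer Agilent arrays double-stranded by primer extension, the bound protein was detected with fluorescent anti-GST. E-scores, modified Wilcoxon-Mann-Whitney statistics, were given by the Universal PBM Analysis Suite to ungapped eight-base words pooled with their reverse complements after masliner normalisation.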

| Sequence | PBM E-score |
| --- | --- |
| AGGCGGAA | -0.0282 |
| GATTACTA | 0.387 |
| ATTATCTC | 0.306 |
| CTAAGCTA | 0.162 |
| CTATCAAA | 0.199 |
| ATTAATAA | 0.336 |
| AAAAATCT | 0.0604 |
| ATCGGAAC | 0.267 |
| CCAGTCCC | -0.0959 |
| AAATATTT | 0.141 |
| ACCAATGC | 0.0593 |
| GTTACGGA | -0.122 |
| AAATTAGT | 0.293 |
| ATACCATA | 0.259 |
| AGTAATAG | 0.279 |
| ATAGGTCA | 0.0611 |
| CAATTAAC | 0.134 |
| CCCACCCG | 0.293 |
| GACCGCCC | -0.161 |
| CGTCTCTA | -0.21 |
| CGACGTAC | -0.00505 |
| ACTAGCAA | 0.00926 |
| GAAACTGA | -0.17 |

| Sequence | PBM E-score |
| --- | --- |
| ACTAAGCA | 0.241 |
| CTTTTGGA | -0.0744 |
| CATGATTA | 0.321 |
| GTAGAATA | 0.194 |
| GAATGTGA | 0.00014 |
| CTCTGAGC | -0.2 |
| ACTACTAT | 0.26 |
| ATGATTAC | 0.362 |
| AGATTATG | 0.248 |
| GCAAAGTA | 0.175 |
| CTTCCAAA | 0.0243 |
| TACCGGTA | 0.0137 |
| ACCGCTCG | -0.0731 |
| ACTATGTA | 0.202 |
| ATAGTTGA | 0.121 |
| AGTAATAC | 0.2 |
| GATTAAGA | 0.104 |
| CTAAATTC | 0.0709 |
| ACCATTGG | 0.0343 |
| TAATATAA | 0.355 |
| CTTGCTTA | 0.229 |
| CACATAGC | -0.142 |
| GCTTACCA | 0.381 |

| Sequence | PBM E-score |
| --- | --- |
| ATACTACA | 0.285 |
| GTTATTCA | 0.143 |
| AACATTAC | 0.148 |
| AACGCGCA | 0.0734 |
| AGGTAATG | 0.124 |
| AGCTAGGC | -0.14 |
| GTGCAAAA | -0.037 |
| TATAAATA | 0.283 |
| CATGCACA | 0.156 |
| AAAGTGAA | 0.258 |
| CACCAGCG | -0.0689 |
| AATATAAG | 0.276 |
| CACGGAAA | 0.224 |
| CTCAACAA | 0.197 |
| TGGGGTAA | 0.0776 |
| AGCCAAAA | 0.0959 |
| AAACCATT | 0.045 |
| GTGACGTA | 0.204 |
| CTACTTCA | -0.0153 |
| GAATATAA | 0.112 |
| GAGTGCTA | 0.0563 |
| AACATTAG | -0.0325 |
| CAATGAAA | 0.0978 |

| Sequence | PBM E-score |
| --- | --- |
| ACGTAAGA | 0.347 |
| GATCCCAA | -0.0221 |
| ATCCGCGC | -0.0165 |
| AAGGGAGT | -0.285 |
| GTTTGGTA | 0.296 |
| AATATTTC | 0.18 |
| ACTGCCCC | -0.125 |
| AATAGATA | 0.269 |
| ACAATTGT | 0.188 |
| GGTTGCTA | -0.0578 |
| GATTGGAA | -0.0265 |
| TAAATGAA | 0.129 |
| AGCAGTGA | 0.2 |
| ATGGACGC | -0.0507 |
| CACAACTA | 0.211 |
| GCTTACCC | 0.00966 |
| CACCAGTG | -0.0701 |
| CTGTAGCA | -0.13 |
| AGGCATAC | 0.0609 |
| CTCGACGC | 0.0204 |
| AGCCATCA | 0.131 |
| ATGATGAA | 0.258 |
| GGTAAGAA | 0.011 |

| Sequence | PBM E-score |
| --- | --- |
| ATAGATAG | 0.0352 |
| CACCCCCC | -0.498 |
| ATCCTTCC | -0.2 |
| ATTACAAA | 0.306 |
| GTTATAAA | 0.198 |
| CCTTCATC | -0.183 |
| AACACTTA | 0.154 |
| GCCGCTCC | -0.305 |
| CGTTTCTA | -0.00786 |
| CAGATCGG | -0.0356 |
| ACCGGGGC | -0.136 |
| GCAGCAAC | -0.0419 |
| TCGGCAGA | -0.0269 |
| ATTTGATA | 0.319 |
| TCAATCAA | 0.173 |
| GTGGAATA | 0.193 |
| ACGGAAAC | -0.00025 |
| AATCTACC | 0.138 |
| CAGCAGAA | -0.0607 |
